Screening results deposited in PubChem BioAssay by several laboratories.
RecA intein inh: Mtb RecA intein splicing inhibitors, primary screen, biochemical, fluorescence, HTS. Protein RecA (Mycobacterium tuberculosis (strain ATCC 25618 / H37Rv)), P9WHJ3. cell-free RecA intein splicing. inhibition, % (test concentration not listed). 290,000 tested, 0.75% active. AID 2221, 2009; in the data active = inhibition above about 30%
Target sequence (P9WHJ3 whole entry, looked up): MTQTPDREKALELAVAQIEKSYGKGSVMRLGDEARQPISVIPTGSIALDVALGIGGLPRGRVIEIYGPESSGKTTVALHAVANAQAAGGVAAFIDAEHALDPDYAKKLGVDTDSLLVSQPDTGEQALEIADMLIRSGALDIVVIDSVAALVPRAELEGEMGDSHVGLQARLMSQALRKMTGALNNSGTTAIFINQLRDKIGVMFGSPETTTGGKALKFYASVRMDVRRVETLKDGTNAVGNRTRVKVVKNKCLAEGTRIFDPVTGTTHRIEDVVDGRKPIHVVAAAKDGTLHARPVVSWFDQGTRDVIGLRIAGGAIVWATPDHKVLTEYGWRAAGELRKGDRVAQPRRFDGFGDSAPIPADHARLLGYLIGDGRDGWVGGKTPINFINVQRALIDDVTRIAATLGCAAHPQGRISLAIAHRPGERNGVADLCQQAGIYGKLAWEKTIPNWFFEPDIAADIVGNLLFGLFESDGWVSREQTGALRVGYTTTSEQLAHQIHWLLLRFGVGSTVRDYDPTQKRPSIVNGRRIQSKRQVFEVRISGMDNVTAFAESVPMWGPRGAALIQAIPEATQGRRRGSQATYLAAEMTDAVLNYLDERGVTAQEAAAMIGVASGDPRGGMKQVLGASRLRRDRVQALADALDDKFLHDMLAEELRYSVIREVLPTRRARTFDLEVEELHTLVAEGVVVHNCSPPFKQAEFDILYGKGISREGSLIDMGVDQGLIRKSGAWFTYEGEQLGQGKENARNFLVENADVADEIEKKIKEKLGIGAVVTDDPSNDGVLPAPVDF
Mtb bLac sens: beta-lactam sensitization of Mtb H37Rv, H37Rv. M. tuberculosis H37Rv growth with meropenem, percent inhibition. inhibition, % at 25 µM. 330,000 tested, 0.27% active. AID 434955, 2010; call rule not given here;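 also: growth measured after seven days incubation then overnight dye step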
CCHF vOTU inh-1: CCHFV vOTU protease inhibitors, primary screen, biochemical, Pep-AMC substrate, fluorescence. 370,000 tested, 0.55% active. AID 651958, 2012. inhibition, % at 11.5 µM
BioA inh: M. tuberculosis BioA enzyme inhibitors, primary screen, biochemical, plate reader, single point, HTS; 7,8-diaminopelargonic acid synthase BioA (Mycobacterium tuberculosis); purified M. tuberculosis BioA enzyme; AID 602481, 2012; 360,000 tested, 0.096% active; inhibition, % at 9.99 µM; in the data active = inhibition above about 40%
Yp Topo-I inh: Yersinia pestis topoisomerase I inhibitors, primary screen, biochemical, cleavage product accumulation, plate reader, single point; DNA topoisomerase I (Yersinia pestis CO92); Y. pestis Topo-I cleavage product accumulation; activity, % at 10 µM; 360,000 tested, 0.064% active; AID 504884, 2011; in the data active = activity above about 50%, passing the limit was not always enough
BJeLR viability: MLPCN primary cell-based screen for lethality selective to Ras in HRASV12 cells | BJeLR (HRASV12) viability, CellTiter-Glo ATP luminescence, 48 h | inhibition, % (no concentration beside the values) | 300,000 tested, 0.17% active | AID 1554, 2009; in the data active = inhibition above about 50%
CCHF vOTU inh-2: CCHFV vOTU protease inhibitors, confirmation, biochemical, Pep-AMC substrate, fluorescence | AID 686976, 2013 | shares compounds with CCHF vOTU inh-1 | 1,900 tested, 17% active | inhibition, % at 11.5 µM | Recombinant CCHFV vOTU
Hits are given with their value; i = inactive; nt = not tested or not shown. Sampled rows, rich in hits. Any-hit rate of the full collection: about 1.1%. Rule as the data show it, unless noted: active = inhibition above about 30%; inactive = the rest.

SMILES	RecA intein inh	Mtb bLac sens	CCHF vOTU inh-1	BioA inh	Yp Topo-I inh	BJeLR viability	CCHF vOTU inh-2
O=C(CSc1nnc(-c2ccccc2Br)o1)Nc1nncs1	i	i	30	i	i	nt	i
Cc1cc(N2C(=O)C(O)=C(C(=O)c3cc4ccccc4o3)C2c2cccc(Br)c2)no1 (stereo unspecified)	i	i	32	i	78	i	i
Cc1nc2cc(C)c(C)cc2s1	i	i	i	nt	i	i	nt
CC(=O)c1cccc(NC(=O)C2(C)Cc3c(-c4cccc(C(F)(F)F)c4)ccnc3O2)c1 (stereo unspecified)	nt	nt	33	i	i	nt	i
C[C@@H]1CN([C@@H](C)CO)S(=O)(=O)c2ccc(Br)cc2O[C@@H]1CN(C)Cc1ccc(C(=O)O)cc1	nt	nt	nt	i	nt	nt	nt
COC(=O)C1=C(C)N(Cc2ccccc2)C(=NCc2cccc(C(F)(F)F)c2)N[C@H]1c1cccc(F)c1	i	i	31	i	i	99	i
O=C(Nc1c(-c2ccc3c(c2)OCO3)[nH][nH]c1=O)c1cccc(C(F)(F)F)c1	nt	nt	34	i	nt	nt	i
O=S1(=O)N=C(N(CCO)/N=C/c2ccncc2)c2ccccc21	nt	i	30	i	i	i	i
COc1cccc(NC(=O)N2[C@H](CO)[C@H](c3ccccc3)[C@@H]2CNC(C)C)c1	nt	nt	nt	i	nt	nt	nt
O=C(CN1C(=O)/C(=C\c2ccccc2Cl)Oc2ccccc21)NCc1cccnc1	i	i	i	nt	i	i	nt
Cc1ccccc1NC(=O)Cc1nc(COC(=O)c2cc([N+](=O)[O-])ccc2NCCO)cs1	i	i	30	i	i	i	i
COc1cccc(C(=O)Nc2ccc3c(c2)C(=O)N(C)C[C@@H](OC)[C@@H](C)CN[C@@H](C)CO3)c1	nt	nt	nt	i	nt	nt	nt
COc1cccc(NC(=O)N[C@@H]2CC[C@H](CC(=O)NCc3ccncn3)O[C@@H]2CO)c1	nt	nt	nt	i	nt	nt	nt
CCCNC(=O)C[C@H]1CC[C@@H]2[C@H](COc3ccc(NC(=O)c4ccc(Cl)cc4)cc3C(=O)N2C)O1	nt	nt	nt	i	nt	nt	nt
O=C(c1ccc(Oc2ccc(C(F)(F)F)cn2)cc1)N1CCN(c2ccccc2)CC1	i	i	i	i	i	i	nt
CCCCCCCCN1C(=O)[C@H](CC(=O)NCCCOC)C[C@@]2(C(=O)OC)CC(C)(C)CC=C12	nt	nt	33	nt	nt	nt	i
COC(=O)C1=C(C)N(C)C(=NCC2CC2)NC1c1ccccc1 (stereo unspecified)	nt	nt	32	nt	nt	nt	i
O=C(/C=C/c1ccccc1)Nc1cc(NC(=O)/C=C/c2ccccc2)cc(C(=O)O)c1	i	i	36	i	i	i	i
CCN(CC)c1c([N+](=O)[O-])c(=O)n(C)c2ccccc12	i	i	i	nt	i	i	nt
CO[C@@H]1CN(C)C(=O)c2cc(C#N)ccc2OC[C@H]2O[C@@H](CC[C@H]2OC)CCN(C)C(=O)[C@H]1C	nt	nt	nt	i	nt	nt	nt
C[C@@H]1CN([C@@H](C)CO)C(=O)c2cc(C#C[C@@H](C)O)cnc2O[C@@H]1CN(C)Cc1cccc(F)c1	nt	nt	nt	i	nt	nt	nt
CCOC(=O)c1c(NC(=O)COC(=O)Cn2cnc3ccccc32)sc2c1CCC(C)C2 (stereo unspecified)	nt	i	47	nt	i	nt	i
Cc1ccc(S(=O)(=O)N[C@H]2CC[C@@H](CCNC(=O)C3CC3)O[C@@H]2CO)cc1	nt	nt	nt	i	nt	nt	nt
O=c1oc2cc(O)c(Cl)cc2c2ccccc12	i	i	30	i	i	i	i
C[n+]1c2cc(N)ccc2cc2ccc(N)cc21	nt	nt	88	i	i	nt	54
SMILES	RecA intein inh	Mtb bLac sens	CCHF vOTU inh-1	BioA inh	Yp Topo-I inh	BJeLR viability	CCHF vOTU inh-2
O=C1NN(c2ccccc2)C(=O)/C1=C/c1ccc(-c2ccc(C(=O)O)cc2)o1	i	i	i	i	i	i	nt
C=CCn1c2ccccc2c2nnc(SCCCn3c(=O)[nH]c4ccccc43)nc21	nt	nt	31	i	i	nt	i
C[C@H](CO)N1C[C@H](C)[C@H](CN(C)C(=O)c2ccccc2)OCCCC[C@H](C)Oc2ccc(NC(=O)C3CCCCC3)cc2C1=O	nt	nt	nt	i	nt	nt	nt
C[C@@H]1CN([C@@H](C)CO)C(=O)c2cc(NC(=O)CCCN(C)C)ccc2O[C@@H]1CN(C)Cc1ccc(C(F)(F)F)cc1	nt	nt	nt	i	nt	nt	nt
CCC(C)(C)C1CCc2c(sc(NC(=O)c3ccccc3C(=O)O)c2C#N)C1 (stereo unspecified)	i	i	35	nt	i	i	i
CC(C)Cc1ccc(-c2cc3nc(NCCCn4ccnc4)ccn3n2)cc1	nt	nt	30	i	i	nt	i
CCc1ccccc1NC(=O)CNC(=O)c1cc(C2CC2)nn1-c1ccccc1	nt	i	39	i	i	nt	i
CCOCCCNC(=O)c1cc2c(s1)-c1ccccc1SC2	i	i	i	i	i	i	nt
CC1=NN(c2ccc(C(=O)O)cc2)C(=O)/C1=C/c1ccc(-c2ccccc2F)o1	i	i	nt	i	i	i	nt
O=C(O)CC(NC(=O)C1c2ccccc2Oc2ccccc21)c1ccc(OC2CCCC2)cc1 (stereo unspecified)	i	i	33	nt	i	i	i
O=C(O)CC1S/C(=N/N=C/c2ccc(-c3ccc(Cl)cc3[N+](=O)[O-])o2)NC1=O (stereo unspecified)	70	i	36	nt	i	i	i
CNC[C@@H]1OCCCC[C@H](C)Oc2ccc(N(C)C)cc2C(=O)N([C@H](C)CO)C[C@@H]1C	nt	nt	nt	i	nt	nt	nt
O=C(C[C@H]1C[C@@H]2c3cc(NC(=O)Nc4ccccc4F)ccc3O[C@@H]2[C@@H](CO)O1)NCc1cc(F)ccc1F	nt	nt	nt	i	nt	nt	nt
O=C(O)CSc1cc(C(=O)c2cc(F)ccc2O)cn2c(=O)c3c(-c4ccccc4)csc3nc12	i	i	33	i	i	i	i
COc1ccc(/C=N/N=C2/NC(=O)C(CC(=O)O)S2)cc1OCc1ccc(Cl)cc1 (stereo unspecified)	i	i	31	i	i	i	i
O=C(C[C@@H]1CC[C@@H](NC(=O)Nc2ccc3c(c2)OCO3)[C@@H](CO)O1)NCc1ccc(F)cc1	nt	nt	nt	i	nt	nt	nt
CN(C)c1ccc(N/C=C/C(=O)C(C)(C)C)cc1	i	i	59	i	i	i	i
O=C(/C=C/c1ccc([N+](=O)[O-])s1)N1CCCCC1	i	i	32	nt	i	i	32
COc1ccc(NC(=O)Nc2ccc3c(c2)C(=O)N([C@H](C)CO)C[C@H](C)[C@H](CN(C)S(=O)(=O)c2cccs2)OCCCC[C@H](C)O3)cc1	nt	nt	nt	i	nt	nt	nt
CCOC(=O)N1CCN(C(=O)C[C@@H]2C[C@@]3(C(=O)OCC)CCCC=C3N(CCc3ccc(OC)c(OC)c3)C2=O)CC1	nt	nt	i	nt	nt	nt	nt
